ELG1 repair inh: qHTS screen for small molecules that inhibit ELG1-dependent DNA repair in human embryonic kidney (HEK293T) cells expressing luciferase-tagged ELG1 | HEK293T ELG1-luciferase reporter, luminescence, 16 h; DNA damage induced by 5-fluorouridine | hit rate 2.3% among 330,000 | Potency, µM (series often up to 46.1 µM), without a hit: top-dose activity change, negative = inhibition, usual class: inhibitors; further: potency means the concentration at half of the fitted maximal effect; nearly all actives have a fitted effect of over 55% in size
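5-Fluorouridine DNA damage + compound/DMSO, 2,000 cells/well, 16 h, 37 °C/5% CO2. ONE-Glo, 30 min RT, luminescence. Readout = decrease in reporter signal.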
TDP1 cell CPT: qHTS for Inhibitors of human tyrosyl-DNA phosphodiesterase 1 (TDP1): qHTS in cells in presence of CPT | chicken DT40 Tdp1-/-;hTDP1 cells + 20 nM CPT, ATP luminescence, 48 h | Potency, µM (titrated, usually from 46.2 µM), without a hit: top-dose activity change, negative = growth inhibition, usual class: inhibitors | hit rate 12% among 420,000 | AID 686979, 2013; further: potency means the concentration at half of the fitted maximal effect; nearly all actives have a fitted effect of over 55% in size
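Cell growth measured by CellTiter-Glo luminescence after a minimum 48 h, 37 C compound exposure with 20 nM CPT in Tdp1-knockout DT40 cells stably expressing hTDP1, seeded 400/well; qHTS titration format.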
Gal4-VP16 FLuc: VP16 counterscreen qHTS for inhibitors of ROR gamma transcriptional activity; hit rate 3.5% among 310,000; AID 2546, 2010; Drosophila S2 Gal4-VP16 UAS-luciferase, luminescence, 20 h; Potency, µM (highest dose often 53.6 µM), for the others: top-dose activity, negative = inhibition, usual class: inhibitors;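 further: Gal4-VP16 expression switched on by copper sulfate through the metallothionein promoter; potency means the concentration at half of the fitted maximal effect; nearly all actives have a fitted effect of over 50% in size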
RORgamma inh: qHTS for inhibitors of ROR gamma transcriptional activity. Nuclear receptor ROR-gamma (Mus musculus), P51450. Drosophila S2 Gal4-RORgamma UAS-luciferase reporter, 20 h. Potency, µM (top dose mostly 53.6 µM), for the others: at the highest dose activity change, negative = inhibition, most hits filed as inhibitors. hit rate 5.4% among 310,000. AID 2551, 2010; further: potency means the concentration at half of the fitted maximal effect; nearly all actives have a fitted effect of over 60% in size
Target sequence (P51450 whole entry, looked up, the tested form may be a part): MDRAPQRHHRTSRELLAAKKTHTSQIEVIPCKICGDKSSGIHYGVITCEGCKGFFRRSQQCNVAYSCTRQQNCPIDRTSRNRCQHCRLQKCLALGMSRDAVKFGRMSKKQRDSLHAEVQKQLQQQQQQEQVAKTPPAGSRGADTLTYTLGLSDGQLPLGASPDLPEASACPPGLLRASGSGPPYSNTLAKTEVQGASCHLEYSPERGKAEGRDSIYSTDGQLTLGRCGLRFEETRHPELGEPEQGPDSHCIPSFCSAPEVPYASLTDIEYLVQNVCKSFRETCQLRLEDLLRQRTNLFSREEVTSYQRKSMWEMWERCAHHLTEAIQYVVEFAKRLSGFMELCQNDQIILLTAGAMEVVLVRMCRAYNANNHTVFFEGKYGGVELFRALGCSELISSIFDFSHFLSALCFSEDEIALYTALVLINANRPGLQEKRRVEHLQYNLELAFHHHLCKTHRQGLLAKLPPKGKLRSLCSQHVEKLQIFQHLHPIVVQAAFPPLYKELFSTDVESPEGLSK
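Compounds are pin-transferred onto Drosophila Schneider cells expressing a copper-inducible Gal4–ROR gamma transactivation domain fusion. After 1 hr, copper sulfate is added to 700 uM final; luciferase is read 20 hr later.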
IL1B secr inh: qHTS for Inhibitors of Inflammasome Signaling: IL-1-beta AlphaLISA Primary Screen | THP-1 LPS/ATP IL-1B secretion, AlphaLISA, 16 h; stronger effect = lower value | activity change, % at 57.5 µM | hit rate 4.7% among 360,000 | AID 743279, 2014; in the data active means activity change below about -50%; inconclusive means mostly about -30% to -49%
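THP-1 cells pretreated 1 hr with compounds (up to 57.5 uM final), then stimulated with LPS (250 ng/mL final) plus ATP (1.25 mM final); secreted IL-1B measured by AlphaLISA after 16 hr, decreased signal indicating inhibition.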
DT40 TDP1 no CPT: qHTS for Inhibitors of human tyrosyl-DNA phosphodiesterase 1 (TDP1): qHTS in cells in absence of CPT. DT40 Tdp1-/- hTDP1 cells, no CPT, ATP luminescence, 48 h. Potency, µM (series often up to 46.2 µM), for the others: top-dose activity change, negative = growth inhibition, usual class: inhibitors. hit rate 15% among 420,000. AID 686978, 2013; further: potency means the concentration at half of the fitted maximal effect; nearly all actives have a fitted effect of over 55% in size
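Camptothecin absent (DMSO only). Human TDP1-complemented DT40 knockout cells, 400 cells/well, 37 °C for minimum 48 hr; ATP measured via CellTiter-Glo, 30 min dark incubation, luminescence.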
Starred values were filed as active, the others as inactive; ? = inconclusive; . = not tested or not shown; [ ] = another dose, or the depositor's remark. Only some compounds are listed: those with a hit (about 21% of all), similar ones and a draw of the others. Unless noted, the call rests on the fitted dose curve; in most records, active means well fitted curve in the direction sought with a large enough effect; inconclusive means small, poorly fitted or top-dose-only effect, or another doubt; inactive means no such curve, though single readings can be large; an effect the other way counts as inactive or inconclusive. On the % scale 0 is the no-effect control and ±100 the full control effect.

SMILES | ELG1 repair inh | TDP1 cell CPT | Gal4-VP16 FLuc | RORgamma inh | IL1B secr inh | DT40 TDP1 no CPT
Cc1ccc(C(=O)NC(Cc2ccccc2C(F)(F)F)C(=O)O)cc1 (stereo unspecified) | 19% | -3% | . | . | 10 | 0%
CCCC(CC)Sc1nc2c([nH]1)c(=S)n(C)c(=O)n2C (stereo unspecified) | . | 3.7µM* | . | . | 35 | 3.7µM*
Cc1[nH]c2ccc(-c3n[nH]c(=S)n3-c3ccc(Br)cc3)cc2c1C | 1% | ? | -8% | 7.9µM* | 5 | -21%
CC(OC(=O)C1CCN(S(=O)(=O)c2ccc(F)cc2)CC1)C(=O)NC1CCCCC1C (stereo unspecified) | -1% | -16% | . | . | 4 | -29%
CCc1nc(SCC(=O)N2c3ccccc3CC2C)c2c(C)c(C)sc2n1 (stereo unspecified) | ? | 9.2µM* | ? | 37% | ? | 10µM*
COc1ccc(-c2cc(C(F)(F)F)n3nc(C(=O)OC(C)C)cc3n2)cc1 | . | 23µM* | . | . | . | 16µM*
CCOCCCNC(=O)C(c1ccccc1)N(Cc1cccs1)C(=O)c1ccc(NC(C)=O)cc1 (stereo unspecified) | . | ? | . | . | . | 16µM*
Cc1cc(-n2c(C)cc(C(=O)CSc3nncn3C)c2C)no1 | 11% | ? | . | . | 20 | ?
CC(=O)Nc1ccc(NC(=O)CN(c2cc(Cl)ccc2Cl)S(C)(=O)=O)cc1 | ? | 7% | 23% | 0% | -1 | 4%
COc1cc(/C=C/C(=O)Nc2ccc(N3CCCCC3)c(S(=O)(=O)Nc3ccccc3Cl)c2)cc(OC)c1OC | -3% | ? | -5% | 12% | 17 | 2.6µM*
CCn1nc(C)c(/C=N\NC(=O)c2ccc3c(c2)OCO3)c1C | ? | 0% | 0% | -38% | 11 | -3%
NC(=O)c1cc2ccccc2oc1=NCc1ccccc1 | -2% | -10% | 15% | -1% | -26 | -20%
CCC(=O)N1CCC1(C)C(=O)Nc1ccc(OC)c(OC)c1 (stereo unspecified) | . | 0% | . | . | -13 | 1%
Cc1ccccc1C(=O)Nc1ccc2nc(N3CCCCC3)cc(C)c2c1 | . | ? | . | . | . | 21µM*
COc1cc(/C=C/C(=O)c2ccc([N+](=O)[O-])o2)ccc1O | ? | 0.92µM* | . | . | -60* | 0.52µM*
COc1ccc([C@H]2C[C@@H](O)[C@H](n3cc(-c4ccc(F)cc4)nn3)CN2CC2CCCCC2)cc1 | . | ? | . | . | 3 | 6.5µM*
O=C(c1cccn1-c1nnc(N2CCCCC2)s1)N1CCN(c2ccc(Cl)cc2)CC1 | . | ? | . | . | . | 26µM*
O=C(Cn1ncn2c(cc3ccccc32)c1=O)NCc1ccco1 | 10% | -14% | -9% | 5.6µM* | 21 | 0%
Cc1[nH]c2ccccc2c1-c1csc(NC(=O)CN2CCOCC2)n1 | 8% | ? | -24% | 3% | 22 | ?
Cc1cc(NC(=O)CSc2nnc(N)s2)c([N+](=O)[O-])cc1C | 9% | 5% | 5% | -6% | 13 | -8%
CCCSc1nnc2c(n1)OC(c1ccc(OCC(=O)O)cc1)Nc1ccccc1-2 (stereo unspecified) | . | -19% | . | . | . | -1%
Cc1cccc(OCC(=O)N(Cc2nnc(-c3ccccc3Cl)o2)C2CC2)c1 | -13% | 16µM* | . | . | -2 | ?
COc1ccc([C@H]2N[C@]3(CCCN(Cc4ccc(Br)cc4)C3=O)[C@H]3C(=O)N(Cc4ccccc4)C(=O)[C@@H]23)cc1 | . | ? | . | . | -12 | 15µM*
COc1ccc(S(=O)(=O)N2CCN(Cc3ccc(Cl)cc3)CC2)cc1 | -19% | ? | . | 1%[0.365 µM] | -65* | ?
CC1CCN(CCCNC(=O)Cn2ncc3c([nH]c4ccccc43)c2=O)CC1 | ? | -3% | 0% | 0% | 0 | 14%
SMILES | ELG1 repair inh | TDP1 cell CPT | Gal4-VP16 FLuc | RORgamma inh | IL1B secr inh | DT40 TDP1 no CPT
Cc1c(Cl)cccc1NC(=S)N=Nc1c(O)n(CN2CCOCC2)c2ccccc12 | 19% | 5.8µM* | 5µM* | 1.8µM* | 3 | 1.5µM*
CC(O)(c1cccnc1)c1nc(-c2ccc(S(C)(=O)=O)cc2)cs1 (stereo unspecified) | . | -20% | . | . | 34 | -3%
O=C(C(Cc1ccccc1)n1cccc1)N1CCc2ccccc21 (stereo unspecified) | 0% | ? | ? | ? | -10 | ?
O=C(Cn1cnc2sc(-c3ccccc3)cc2c1=O)NCc1ccco1 | 0% | 6.5µM* | . | 2%[0.365 µM] | 16 | 5.8µM*
COc1ccc(CNc2ccc(C)cc2)cc1Br | ? | -1% | -13% | 43% | ? | ?
COc1cc(C(=S)N2CCN(c3cccc(Cl)c3)CC2)ccc1O | ? | 10µM* | -15% | 28% | 10 | 18µM*
CCn1c(SCc2ccc(F)cc2Cl)nnc1-c1nonc1NC(C)=O | . | 16µM* | . | . | . | 18µM*
Cc1ccccc1C(=O)NNC(=S)NC(=O)c1cccnc1 | 2% | ? | ? | 11µM* | 37 | ?
NS(=O)(=O)c1ccc(NCc2ccccc2OCc2ccccc2F)cc1 | -3% | ? | -9% | 5% | -19 | ?
COc1cc(-c2noc(CCCC(=O)Nc3cccnc3)n2)cc(OC)c1OC | -17% | 16% | 1% | 0% | 25 | -4%
CC[C@]12c3[nH]c4ccc(OC)cc4c3CCN1C(=O)C(CC(=O)NCCCOC)C[C@@H]2C(=O)N1CCN(C(=O)c2ccco2)CC1 (stereo partly specified) | 13% | 10% | . | . | 0 | 1%
O=C(COC(=O)C1C2CC3OC(=O)C1C3C2)Nc1cccc(C(F)(F)F)c1 (stereo unspecified) | 19% | -8% | -13% | -5% | -4 | -10%
O=C(NCCC1CCCCN1S(=O)(=O)c1ccccc1)C(=O)NCc1ccccc1F (stereo unspecified) | -19% | ? | . | . | ? | ?
CCc1nc2ccc(C(=O)N(C)Cc3ccccc3)cn2c1N(C)Cc1ccc(OC)cc1 | . | 12µM* | . | . | -14 | 12µM*
COc1ccc(-c2c(-c3cc(OC)cc(OC)c3)n(C)c3ccc(-c4cc(F)cc(OC)c4)cc23)cc1 | 12% | ? | . | . | 9 | 16µM*
C=CCn1c(SCC(=O)Nc2cc(C)on2)nc2sc(C)c(C)c2c1=O | 10% | ? | 3% | 2% | -12 | 6.5µM*
COc1ccc(C(=O)Nc2cc(C)on2)cc1[N+](=O)[O-] | -1% | 11% | 4% | 5% | -13 | -4%

Screening results from PubChem.
